# PriA SSB inh: inhibitors of Klebsiella pneumoniae PriA binding to SSB C-terminal tail, primary screen, biochemical, AlphaScreen; PriA–SSB C-terminal tail interaction (Klebsiella pneumoniae); AlphaScreen SSBct-PriA binding, biotinylated peptide; inhibition, % at 33 µM; 430,000 tested, 0.6% active; AID 1272365, 2023; in the data active = inhibition mostly above about 37%, no sharp cut-off; inactive = mostly below about 20%
# DUSP3 inh: VHR1 phosphatase inhibitors, primary screen, biochemical, absorbance, uHTS; Dual specificity protein phosphatase 3 (Homo sapiens), P51452; recombinant VHR phosphatase, pNPP absorbance; inhibition, % at 13.3 µM; 290,000 tested, 0.52% active; AID 1654, 2009; in the data active = inhibition above about 50%
# Target sequence (P51452 whole entry, looked up): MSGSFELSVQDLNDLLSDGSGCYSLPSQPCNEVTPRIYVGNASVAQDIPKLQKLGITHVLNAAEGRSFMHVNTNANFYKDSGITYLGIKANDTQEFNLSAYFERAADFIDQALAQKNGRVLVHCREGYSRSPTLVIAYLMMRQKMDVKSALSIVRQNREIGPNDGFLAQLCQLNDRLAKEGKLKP
# Sa RN4220 lethal: growth inhibition of S. aureus RN4220, primary screen, OD600; 16 h; inhibition, % (test concentration not listed); 330,000 tested, 0.33% active; AID 1259311, 2017; in the data active = inhibition above about 85%
# Sa ugtP lethal: growth inhibition of ugtP-null S. aureus, primary screen, RN4220 ugtP deletion, OD600; 16 h; growth inhibition, % (test concentration not listed); 330,000 tested, 0.54% active; in the data active = growth inhibition above about 68%
# CCHF vOTU inh-1: CCHFV vOTU protease inhibitors, primary screen, biochemical, Pep-AMC substrate, fluorescence; inhibition, % at 11.5 µM; 370,000 tested, 0.55% active; AID 651958, 2012
# CCHF vOTU inh-2: CCHFV vOTU protease inhibitors, confirmation, biochemical, Pep-AMC substrate, fluorescence; Recombinant CCHFV vOTU; inhibition, % at 11.5 µM; AID 686976, 2013; shares compounds with CCHF vOTU inh-1; 1,900 tested, 17% active
# Hits are given with their value; 0 = inactive; - = no result shown. Sampled rows, rich in hits. Any-hit rate of the full collection: about 1.5%. Cut-off read from the data, not from the text of the source, unless noted: active = inhibition above about 30%; inactive = the rest.
SMILES,PriA SSB inh,DUSP3 inh,Sa RN4220 lethal,Sa ugtP lethal,CCHF vOTU inh-1,CCHF vOTU inh-2
COc1ccc(S(=O)(=O)N2CCN(Cc3ccc(Cl)cc3)CC2)cc1,0,0,0,0,33,0
CC1=NN(c2ccccc2)C(=O)C1C=Nc1ccc(N(C)C)cc1 (stereo not given),0,0,0,0,30,0
O=C(Cc1ccc2c(c1)OCO2)NN=Cc1ccc([N+](=O)[O-])o1,0,-,0,0,32,0
COc1ccc(CCN2CC(C(=O)Nc3nnc(Cc4ccccc4)s3)CC2=O)cc1OC (stereo not given),0,-,0,0,0,-
Cc1noc(NS(=O)(=O)c2ccc(NC(=O)c3oc4ccc(Cl)cc4c3C)cc2)c1C,0,0,0,0,35,0
O=C(O)/C(=C/c1ccc(Cl)c([N+](=O)[O-])c1)c1ccc(S(=O)(=O)N2CCCCC2)s1,0,-,0,0,33,0
CO[C@@H](CNC(=O)C(=O)Nc1cccc(N2CCCC2=O)c1)c1ccsc1,0,-,-,-,-,-
O=C(CCC(=O)Nc1ccc(Cl)cc1Cl)N/N=C/c1ccc([N+](=O)[O-])o1,-,0,-,-,39,0
COc1cc(OC)cc(C(=O)NCC(c2ccco2)N(C)C)c1 (stereo not given),0,-,-,-,-,-
Cc1cc(Br)cn2c(Cc3ccccc3C(F)(F)F)c(-c3ccco3)nc12,-,-,-,-,30,0
O=C(Nc1ccc(F)cc1)Nc1cnccn1,0,0,0,0,0,-
Cc1nn(C(=O)CCCOc2ccc(Cl)cc2Cl)c(C)c1Sc1ccccc1[N+](=O)[O-],0,-,-,-,-,-
COC(=O)C1=C(C)N(Cc2ccccc2C(F)(F)F)C(=NCc2ccc(C(F)(F)F)cc2)NC1c1cccc(Cl)c1 (stereo not given),-,-,-,-,36,0
COc1cccc(/C=N/Nc2nnc(C)n2N)c1O,-,0,-,-,88,0
Cc1ccc(SCC(=O)OCC(=O)NC2CCCCCCC2)cc1,0,-,0,0,30,0
Cc1nnc(N/N=C/c2cccc(C(F)(F)F)c2)n1N,-,0,-,-,105,0
O=C(O)c1cccc(Cn2c(Cl)c(C=NNC(=O)c3ccc(O)cc3)sc2=O)c1,-,-,0,0,-,-
Cc1ccc(/C=[N+](\[O-])c2ccc(N(C)C)cc2)c2nsnc12,0,0,0,0,56,0
c1coc(-c2nnc(-c3ccco3)nn2)c1,0,0,0,0,45,53
O=C(COC(=O)c1ccc([N+](=O)[O-])s1)c1ccc[nH]1,0,-,-,-,58,49
c1cc2cc(-c3c(-c4ccc5c(c4)OCO5)noc3-c3ccsc3)ccc2[nH]1,0,0,-,-,0,-
CCN1C(=O)[C@@H]2[C@H](C1=O)[C@@H]1C(=O)Nc3ccccc3C(=O)N1[C@@H]2c1ccc(OC)cc1,0,-,-,-,34,0
CCOC(=O)c1ccc(NC(=O)CSc2nc3ccccc3[nH]2)cc1,0,-,-,-,-,-
CC1([N+](=O)[O-])COP(=O)(Nc2cccc(Cl)c2)OC1 (stereo not given),0,-,-,-,38.1,0
COc1ccc(NS(=O)(=O)c2cc(NC(=O)c3ccc(=O)[nH]n3)ccc2C)cc1,0,-,0,0,31,0
SMILES,PriA SSB inh,DUSP3 inh,Sa RN4220 lethal,Sa ugtP lethal,CCHF vOTU inh-1,CCHF vOTU inh-2
O=C(O)c1cccc(Cn2c(Cl)c(/C=N/NC(=O)c3ccc(O)cc3)sc2=O)c1,0,0,-,-,31,0
CC(=O)c1ccc(N2CCN(C(=O)c3ccc(OCc4c(C)noc4C)cc3)CC2)cc1,0,0,0,0,33.9,0
CC(C)N(C(=O)Nc1ccc2nsnc2c1)C(C)C,0,0,0,0,98,67
CON=CNC(=O)N1OC[C@@H]2COc3ccc4ccccc4c3[C@@H]21,0,-,-,-,-,-
O=C(CN1CCC(c2nnc(C(F)(F)F)o2)CC1)N1CCOCC1,0,-,-,-,-,-
CCNc1nc2c(c(=O)n(C)c(=O)n2C)n1Cc1ccc(Cl)cc1,0,0,0,0,0,-
Cc1nnc(N/N=C/c2ccccc2C(F)(F)F)n1N,-,0,-,-,65,0
Cc1ccc(C(=O)CC(=O)c2ccc(C)cc2O)cc1,0,0,0,0,0,-
Cc1cccc(CCNC(=O)C2CCC(=O)N(Cc3ccc(Cl)cc3)C2)n1 (stereo not given),0,0,0,0,0,-
O=C1Nc2ccccc2/C1=N\N=C\c1ccc(O)c(O)c1,-,0,-,-,33,0
N#Cc1cccnc1OC1CCN(S(=O)(=O)C2CCCCC2)CC1,0,-,-,-,-,-
Cc1ccc([C@@H]2CC=C(C(=O)O)[C@H](c3ccc(Cl)cc3)N2S(=O)(=O)c2ccccc2C)cc1,0,-,0,0,33,0
COc1ccc(-n2c(C)cc(/C=N/Nc3nnc(C)n3N)c2C)cc1,-,0,-,-,91,0
O=C(N/N=C\c1ccc([N+](=O)[O-])o1)c1cncc(Br)c1,-,0,-,-,50,0
CN1CCN(C(=O)CN2C(=O)c3cccc4cccc(c34)C2=O)CC1,0,-,-,-,-,-
Cc1cc(C)c2nc(N3C(=O)C(O)=C(C(=O)c4ccco4)C3c3ccc(O)cc3)sc2c1 (stereo not given),0,-,0,0,34,0
COc1ccc(C(=O)NCCS(=O)(=O)N2CCCC2)cc1,0,-,-,-,46,0
CCn1cc(C(=O)O)c(=O)c2cnc(N3CCN(C(=S)Nc4ccc(F)cc4)CC3)nc21,0,0,0,0,0,-

# Screens from PubChem.
